# Shown is part of a subset that was picked to be rich in hits.
# Pf Dd2 growth = qHTS Primary assay for Inhibitors of Plasmodium falciparum Dd2 growth in vitro | AID 1347417, 2020 | Potency, µM (top dose mostly 28.9 µM), most hits filed as inhibitors | P. falciparum Dd2 growth, SYBR Green, 72 h | actives 4.3% (n = 120,000); active means well fitted inhibition curve with a large enough effect; further: nearly all actives have a fitted effect of over 65% in size
#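 Readout: SYBR Green fluorescence, 485 nm excitation, 535 nm emission, after ~16 h lysis at 37C. Before that, Dd2-infected red cells (2.5% hematocrit) grew 72 h with compound, 29 uM top final concentration.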
# Numbers stand for hits; . = inactive; [ ] = remark or other dose.
SMILES,Pf Dd2 growth
CN(CC(=O)N1CCN(Cc2ccccc2)CC(O)C1)C1CCCC1 (stereo not given),8.91µM
Cc1ccc(C)c(CN2C(=O)c3ccccc3Sc3ccc(C(=O)NCCCOC(C)C)cc32)c1,.
O=C(Nc1cc(-c2ccccc2F)nn1-c1ccccc1)c1ccccc1Br,.
COc1cc(NC(=O)N2CCCC2c2nncn2C2CCCC2)cc(OC)c1 (stereo not given),.
COc1ccccc1N1CCN(C(=O)Cn2c(=O)nc(-c3ccccc3)c3ccccc32)CC1,11.2µM
CCN(CC)C(=O)CCc1c(C)nn(-c2ccc(F)cc2)c1Oc1ccccc1F,.
Cn1c(=O)c2c(SCC(=O)NCc3ccco3)nc(-c3ccccc3F)nc2n(C)c1=O,.
CCC(CC)C(=O)Nc1ccc([C@@H](O)[C@H]2COCC(=O)N2CC2CC2)cc1,.
COc1ccc(CNC(=O)N2c3ccccc3CC2c2nc(C3CC3)no2)cc1 (stereo not given),.[5.79 µM]
COc1ccccc1N1CCC(N2CCN(CCCc3ccccc3)C(CCO)C2)CC1 (stereo not given),10µM
CC(C)(C)c1ccc(-c2nc(C3CC(=O)N(c4ccc(F)cc4)C3)no2)cc1 (stereo not given),.
CN1C(=O)C(CC(=O)NCC2CCN(Cc3ccc(F)cc3)CC2)=C2CCCCC21 (stereo not given),5µM
COc1cccc(C(=O)N2CCC(C(NC(=O)c3ccccc3)C(=O)NCc3ccco3)CC2)c1 (stereo not given),8.91µM
COC1CN(C2CCN(C(=O)CC3CCCCC3)CC2)C12CCOCC2 (stereo not given),.
Cc1cc2cc(-c3c(C)noc3C)nc(N3CCN(C)C(=O)C3)c2o1,.
Cc1noc2c(-c3cccnc3NCCN(C)C)cc(-c3ccccc3)nc12,.
Cc1ccccc1-n1nc(C)c2c1NC(=O)CC2c1cccc(C#N)c1 (stereo not given),.
O=C(c1ccc2c(c1)OCO2)N1CCCC2(CC(c3cccnc3)=NO2)C1 (stereo not given),.
Cc1cnc(C2CCN(S(=O)(=O)c3ccccc3)C2)n1C(C)C (stereo not given),4µM
Cc1ccc(-c2nc3ccccc3n3c(-c4ccccc4)c4c(=O)n(C)c(=O)n(C)c4c23)cc1,.
O=C1CCCN1CCCN1C(=O)[C@@H]2C[C@@H](O)CN2C2(CN(C3CCC(F)(F)CC3)C2)C1=O,.
CCN1CCN(C(=O)c2cc(-c3ccccc3)cn2C)CC1,.
O=C1NCCCCCCN(C(=O)c2ccoc2)[C@H]2C[C@H](C(=O)N3CCN(c4ccccn4)CC3)C[C@@H]12,.
Cc1noc(/C=C/c2cccs2)c1S(=O)(=O)N1CCC(C(=O)NCc2ccc(Cl)cc2)CC1,.
CC(C)[S+](=O)([O-])N1CCCC1c1nnc2n1CCNC2 (stereo not given),.
SMILES,Pf Dd2 growth
Cc1ccc(NC(=O)C2CCCN2S(=O)(=O)c2ccc3c(c2)C(C)(C)C(=O)N3C)cc1 (stereo not given),.
Cc1ccc(C)c(NC(=O)Cn2c(N3CCC(C)CC3)nc(C)cc2=O)c1,.
O=C(Nc1c(C(=O)N2CCN(c3ccccc3F)CC2)oc2ccccc12)c1ccccc1F,.
CC(=O)Nc1ccc(CN2C(=O)OC3(CCN(Cc4ccccc4)CC3)C2(C)c2ccccc2)cc1 (stereo not given),.
CCOc1ccc(NC(=O)Cn2cc(C(=O)c3ccc(C)c(C)c3)c(=O)c3cc(F)ccc32)cc1,.
CC(=O)c1ccc(NC(=O)CCn2nc(C)c(S(=O)(=O)N3CCC(C)CC3)c2C)cc1,.
COC[C@@]12CC[C@@H](N3CCOCC3)C[C@H]1CCN(c1nccc(NC(C)C)n1)C2,.
CC(C)(Oc1ccc(Cl)cc1)C(=O)Nc1cccc(-c2cn3cccnc3n2)c1,11µM
Cc1ccccc1Cn1c2ccccc2c2cnn(CC(=O)N3CCC(C)CC3)c(=O)c21,.
COc1ccccc1NC(=O)c1cc2c(C)nn(-c3ccccc3)c2s1,.
CN(CCc1ccccc1)C(=O)C1CCCN(C2CCN(C(=O)C3CC3)CC2)C1 (stereo not given),.
COc1ccc(CSc2nc3ccncc3n2CC(=O)Nc2ccc(C)c(F)c2)cc1,.
Cc1nn2c(c1-c1cccnc1N1CCOCC1)N(C(=O)Cc1ccc(Cl)cc1)CCC2,.
Cc1cccc(C(=O)NC2CCN(c3cc(-c4ccc(F)cc4)[nH]n3)C2)c1 (stereo not given),10µM
CC(C)c1ccc(NC(=O)Cn2c(=O)n(Cc3nc(-c4ccccc4)no3)c(=O)c3cc4c(cc32)OCO4)cc1,.
O=S(=O)(Nc1cc(F)ccc1F)c1ccc2[nH]c3c(c2c1)CCCCC3,.
CC1(c2ccccc2)N(Cc2ccccc2F)C(=O)OC12CCN(Cc1ccc(C#N)cc1)CC2 (stereo not given),.
CCn1cc(C(=O)N2CCN(c3ccccc3F)CC2)c(=O)c2cc(S(=O)(=O)N(C)C)ccc21,.
CCN(CC)CCCNC(=O)c1ccc2nc(N3CCCCC3)sc2c1,.
CC(=O)C1=C(c2ccc(Br)cc2)N(C(C)=O)n2c(nnc2C2CCCCC2)S1,1.4µM
Cc1csc(Nc2ccc3ncn(Cc4ccccn4)c(=O)c3n2)n1,.
COCCNC(=O)c1ccc(OC2CCN(C(=O)[C@@H](C)N)CC2)c(Cl)c1,.
COc1ccc(NCc2cc3cc4c(cc3n(CC(=O)Nc3cc(C)cc(C)c3)c2=O)OCO4)cc1,.
O=C(Cc1cccc(F)c1)NC1CCN(c2cc(-c3ccc(F)cc3)[nH]n2)C1 (stereo not given),6.3µM
COc1ccc(C(CNC(=O)COc2cc(C)cc(C)c2)N2CCCCC2)cc1 (stereo not given),.
SMILES,Pf Dd2 growth
CNC(=O)c1nnn2cc(C)[nH]c(=O)c12,.
CCc1cccc(OCC(=O)Nc2ccc(S(=O)(=O)Nc3ncccn3)cc2)c1,.
COc1ccc(C(=O)N[C@H](C)c2c(-c3ccc(F)cc3)noc2C(=O)O)cc1,.
Cc1c(Cl)cccc1NC(=O)c1ccc(C(=O)Nc2cccc(Cl)c2C)cc1,.
Cc1ccc(CN2CCN(C(=O)C3Cn4cccc4C(=O)N3Cc3cccnc3)CC2)cc1 (stereo not given),13µM
Cn1cnc(S(=O)(=O)N2CCC3(CC2)NCCc2c3[nH]c3ccccc23)c1,.
CCN(CC)C(=O)c1sc2c(c1C)c(=O)n(-c1ccc(C)c(C)c1)c(=O)n2Cc1cccc(Cl)c1,.
CN(C)C(=O)c1cc2c(s1)CCC(C(=O)N1CCN(c3ccccn3)CC1)C2 (stereo not given),.
COc1ccc(S(=O)(=O)N2CCC3(CC2)CC(CC(=O)NC2CC2)CCO3)cc1 (stereo not given),6.3µM
NC1CCCCN(Cc2cnc(-c3ccco3)nc2)C1 (stereo not given),.
O=C(NCc1cccc(Cl)c1)C(=O)Nc1ccc2nc3n(c(=O)c2c1)CCCCC3,.
Cc1ccc(N(CC(=O)Nc2ccc(C)c(F)c2)S(=O)(=O)c2c(C)n[nH]c2C)cc1,8.91µM
O=C(NC1CCCC1)c1ccc(CSc2nc3cccnc3n2Cc2cccc(F)c2)cc1,.
COc1ccc(CCC(=O)Nc2ccc(-c3nnc4n3CCCC4)cc2)cc1,.
Cc1ccc(NC(=O)Nc2nnc(N(C)Cc3ccccc3)s2)c(C)c1,.
CCCn1c2ccccc2c2cnn(CC(=O)NCCCN3CCCCC3)c(=O)c21,.
O=C(COc1ccccc1)N1CCCC(Nc2ccc(F)cc2)C1 (stereo not given),.
CC1(C(=O)N2CCC(c3ccccc3)CC2)CCc2cnc(Nc3ccncc3)nc21 (stereo not given),10µM
COC[C@@H]1CN(C(=O)CCc2c(C)nn(C)c2C)C[C@H]1c1ccncc1,.
O=C(C1CC1)N1CCCC(c2nc(CCOCC3CCOCC3)no2)C1 (stereo not given),.

# Assay outcomes deposited in PubChem by National Center for Advancing Translational Sciences (NCATS).
